Assay results as given in PubChem BioAssay (NCI).
About 83,000 compounds went through this panel and 20% of them were active in at least one assay; those are over-represented in the sample as a whole.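 Interpretation: 100, growth as untreated; towards 0, rising growth inhibition; 0, no net growth; 0 to -100, cell death. Compounds scoring below 10 were considered active.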 Values without a mark were called inactive. Active and inactive are the calls of the source.

Columns and labels:
Test in all cases: NCI-60 one-dose screen, 48 h (100 = growth as untreated, 0 = no growth, -100 = all killed)
Details in all cases: 10 µM unless noted
DU-145 prostate = system: DU-145 prostate
K-562 leukemia = system: K-562 leukemia
MALME-3M melanoma = system: MALME-3M melanoma
MDA-MB-231 breast = system: MDA-MB-231 breast
SF-268 CNS = system: SF-268 CNS
SF-295 CNS = system: SF-295 CNS
SF-539 CNS = system: SF-539 CNS
UACC-257 melanoma = system: UACC-257 melanoma
M14 melanoma = system: M14 melanoma
HCT-15 colon = system: HCT-15 colon
HT29 colon = system: HT29 colon
SNB-75 CNS = system: SNB-75 CNS
SNB-19 CNS = system: SNB-19 CNS
U251 CNS = system: U251 CNS
PC-3 prostate = system: PC-3 prostate
SK-MEL-5 melanoma = system: SK-MEL-5 melanoma
UACC-62 melanoma = system: UACC-62 melanoma
LOX IMVI melanoma = system: LOX IMVI melanoma
SK-MEL-28 melanoma = system: SK-MEL-28 melanoma

| SMILES | growth (DU-145 prostate) | growth (K-562 leukemia) | growth (MALME-3M melanoma) | growth (MDA-MB-231 breast) | growth (SF-268 CNS) | growth (SF-295 CNS) | growth (SF-539 CNS) | growth (UACC-257 melanoma) | growth (M14 melanoma) | growth (HCT-15 colon) | growth (HT29 colon) | growth (SNB-75 CNS) | growth (SNB-19 CNS) | growth (U251 CNS) | growth (PC-3 prostate) | growth (SK-MEL-5 melanoma) | growth (UACC-62 melanoma) | growth (LOX IMVI melanoma) | growth (SK-MEL-28 melanoma) |
| --- | --- | --- | --- | --- | --- | --- | --- | --- | --- | --- | --- | --- | --- | --- | --- | --- | --- | --- | --- |
| CCOC(=O)c1c(O)cc(-c2ccccc2)cc1-c1sc(N(C)Cc2ccccc2)nc1Cl | 108% | 93.4% | 100% | 103% | 95.8% | 99.6% | 97% | 96.1% | -85% (active) | 101% | 110% | 89.9% | 101% | 98% | 97% | 101% | 92.6% | 97% | 101% |
| CCC(C)N(CCNc1cc(OC)cc2cccnc12)CCC(C)C (configuration not stated) | 95.6% | 83.2% | 121% | 84.5% | 78.6% | 97% | 101% | 87.3% | 82.4% | 76.6% | 55.6% | 100% | 96.2% | 84% | 79.3% | 95.2% | 94.2% | 86% | 99.7% |
| S=c1[nH]cccc1-c1nnc2n1Nc1nc3ccccc3cc1CS2 | 120% | 99.5% | 97.1% | 92.9% | 101% | 112% | 96.1% | 110% | 101% | 108% | 106% | 82.8% | 94.8% | 103% | 107% | 97.4% | 91.2% | 98.6% | 111% |
| COc1ccc(C(=O)c2cc3c(N)c(C(=O)Nc4cccc(Br)c4C)sc3nc2C)cc1 | 8.9% (active) | 5.28% (active) | 51.8% | 13% | 22.9% | 22.2% | -15.3% (active) | 59% | 7.09% (active) | 14.2% | -1.07% (active) | -16.9% (active) | 43% | 10.7% | 21% | -36.2% (active) | 38% | 19% | 62.1% |
| O=C(CNCCO)Nc1ccc2ncnc(Nc3ccc(OCc4cccc(F)c4)c(Cl)c3)c2c1 | 61.6% | 27.8% | 98.2% | 87.7% | 78.1% | 95% | 87.8% | 101% | 93.4% | 87.9% | 46.9% | 88.2% | 82% | 69.9% | 84.4% | 89% |  | 74.3% | 91% |
| CC1(C)CN(Cc2ccccc2)CCN1Cc1ccccc1 | 114% | 98.8% | 116% | 101% | 105% | 101% | 107% | 89.1% | 107% | 104% | 96.2% | 121% | 98.1% | 92.3% | 95.4% | 97.8% | 97.9% | 98.6% | 111% |
| C=C(C)[C@H]1CC/C(C)=C/CC[C@]2(C)O[C@H]2CC/C(COC(=O)[C@@H](OC(C)=O)[C@H](NC(=O)c2ccccc2)c2ccccc2)=C\[C@@H]1O | 102% | 129% | 100% | 88.5% | 90.2% | 88.8% | 87.2% | 83.1% | 90.6% | 105% | 102% | 72.6% | 81.8% | 99.2% | 90.1% | 78.8% | 59.3% | 93.1% | 104% |
| c1ccc(N2N=C(c3cccc(Nc4ccncc4)c3)CC2c2ccc3c(c2)OCO3)cc1 (configuration not stated) | 16.4% | 4.94% (active) | -22.6% (active) | 37.7% | 29.9% | -17.1% (active) | 9.86% (active) | 27.2% | 93.1% | -26% (active) | 6.66% (active) | 5.74% (active) | 42.4% | 4.31% (active) | 14.3% | -14.3% (active) | 62.1% | -22.1% (active) | -52.7% (active) |
| FC(F)(F)Oc1cccc(-c2cc(NCCCCCCNc3cc(-c4cccc(OC(F)(F)F)c4)nc4ccc(N5CCCC5)cc34)c3cc(N4CCCC4)ccc3n2)c1 | -5.9% (active) | -48.7% (active) | -96.2% (active) | -91.5% (active) | -65.5% (active) | 34.1% | 8.48% (active) | -9.02% (active) | -84% (active) | -57.5% (active) | -27.7% (active) | -4.49% (active) | -68.3% (active) | -90.2% (active) | -22.2% (active) | -62.4% (active) | -92.1% (active) | -71.1% (active) | -93.7% (active) |
| O=S(=O)(NCCCNc1nccc(-c2c(-c3ccc(F)c(O)c3)nc3sccn23)n1)c1ccc(F)cc1 | 11.5% | 3.41% (active) | -14.7% (active) | -23.1% (active) | 9.56% (active) | -12.1% (active) | 18.5% | -10% (active) | 6.75% (active) | 6.51% (active) | 9.5% (active) | 51.3% | 19.7% | 2.83% (active) | 8.22% (active) | -45.1% (active) | -42.2% (active) | 2.15% (active) | 9.19% (active) |
| COc1cc2nc(Cc3ccc(C)cc3)[nH]c(=O)c2cc1OC | 100% | 94.3% | 277% | 98.8% | 105% | 121% | 104% | 105% | 113% | 104% | 107% | 95.6% | 97.9% | 117% | 101% | 109% | 95.1% | 105% | 96.6% |
| C#CCn1cc(C=C2C(=O)NC(=S)NC2=O)c2cc(Cl)ccc21 | 3.03% (active) | 15% | 43.5% | -26.1% (active) | 6.45% (active) | 46.4% | -57.2% (active) | 61.7% | 44.4% | -23% (active) | 13.6% | 43.9% | 13.2% | 3.31% (active) | 8.39% (active) | 40.8% | 1.1% (active) | -46.1% (active) | -26.5% (active) |
